hgDAF12 agonist = H. glycines DAF-12 receptor agonists, primary screen, cell-based, luminescence, HEK293, GAL4 fusion, UAS-luciferase; Nuclear hormone receptor DAF-12 (Heterodera glycines), GAL4 fusion; activation, % at 6.8 µM; 370,000 compounds, 1.8% hits; HEK293 GAL4-hgDAF12 UAS-luciferase reporter, agonist luminescence; normalized to butyrate control;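 active = activation above a cutoff set at the mean of all screened compounds plus 3 SD, cut at about 10% in these data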;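 note: 0% = DMSO wells and 100% = sodium butyrate wells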
hcDAF12 agonist = H. contortus DAF-12 nuclear receptor activators, primary screen, cell-based, luminescence, HEK293, lit1-tk-luc reporter. HEK293 hcDAF-12 lit1-tk-luc reporter; 0% DMSO, 100% Δ7-dafachronic acid. activation, % at 6.8 µM. 370,000 compounds, 1.4% hits. AID 652067, 2013;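 active = activation above the mean of all tested compounds plus 3 SD, cut at about 5.5% in these data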;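 note: 100% = response to 3 µM Δ7-dafachronic acid high control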
DAX1 inh-1 = DAX1 (NR0B1) inhibitors on StAR promoter, primary screen, cell-based, luminescence, SF-1 (NR5A1), full-length DAX-1 | 370,000 compounds, 1.1% hits | HEK293T StAR-luciferase reporter, SF-1/DAX-1 repression relief | inhibition, % at 6.8 µM;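 active = inhibition above the mean over all tested compounds plus 3 SD, cut at about 3.6% in these data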;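 note: 0% = DAX-1 cells with DMSO and 100% = cells lacking DAX-1 with DMSO; higher inhibition means more luminescence from relief of DAX-1 repression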
ssDAF-12 act = S. stercoralis DAF-12 nuclear receptor activators, primary screen, cell-based, luminescence, HEK293, GRIP1 co-expression, lit1-tk-luc; HEK293 ssDAF-12/GRIP1 lit1-tk-luc reporter; % of 3 µM dafachronic acid response; Nuclear hormone receptor DAF-12 (Strongyloides stercoralis); activation, % at 6.8 µM; AID 652126, 2013; 370,000 compounds, 1% hits;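 active = activation above the mean over all tested compounds plus 3 SD, cut at about 0.9% in these data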;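 note: 0% = DMSO-only wells and 100% = 3 µM delta7-dafachronic acid wells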
SMARCA2 act = SMARCA2 (BRM) function activators, primary screen, cell-based, luminescence, high throughput; AID 652017, 2013; activation, % at 9.1 µM; MG213 cells, MMTV-luciferase reporter, dexamethasone, overnight; 370,000 compounds, 1% hits; in the data active = activation above about 7.8%;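 note: 0% = vehicle wells and 100% = reference activator wells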
DAX1 inh-2 = DAX1 (NR0B1) inhibitors, primary screen, cell-based, HEK293, Gal4-DAX1, luciferase luminescence | HEK293 Gal4-DAX1 luciferase reporter | inhibition, % at 6.75 µM | AID 504766, 2011 | 340,000 compounds, 0.99% hits | Nuclear receptor subfamily 0 group B member 1 (Homo sapiens), P51843;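 active = inhibition above the mean over all tested compounds plus 3 SD, cut at about 4.2% in these data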;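 note: 0% = DAX1-transfected cells with DMSO and 100% = empty-vector control cells with DMSO; inhibition shows as a rise in luminescence from relieved DAX1 repression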
Target sequence (P51843 207-470 limits assumed): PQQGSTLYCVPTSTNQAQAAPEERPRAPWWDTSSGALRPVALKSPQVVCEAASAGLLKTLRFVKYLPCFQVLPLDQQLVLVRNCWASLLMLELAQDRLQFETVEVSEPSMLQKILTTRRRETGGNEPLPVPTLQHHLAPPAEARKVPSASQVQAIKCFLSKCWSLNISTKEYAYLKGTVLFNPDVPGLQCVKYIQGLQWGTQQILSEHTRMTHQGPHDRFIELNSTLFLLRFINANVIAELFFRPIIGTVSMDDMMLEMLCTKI
hgDAF12 ag = H. glycines DAF-12 receptor agonists, confirmation, cell-based, luminescence, HEK293, GAL4-LBD fusion; HEK293 GAL4-hgDAF12 luciferase reporter, agonist mode; percent of butyrate response; activation, % at 6.8 µM; shares compounds with hgDAF12 agonist; 3,300 compounds, 80% hits;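 active = mean activation over triplicate wells above the hit cutoff derived from the earlier primary screen, cut at about 11% in these data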;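 note: 0% = DMSO low control and 100% = 2 mM sodium butyrate high control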
LXR ag 2 = LXR agonists, Gal4 luciferase reporter, confirmation, counter-screen for hgDAF-12 agonist project, cell-based, luminescence, HEK293, H. glycines campaign | shares compounds with hgDAF12 agonist | 24 h | activation, % at 6.8 µM | 3,300 tested, under 10 active;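 active = mean activation of the triplicate above a set limit carried over from the primary screen, none filed active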
* hit, by the source's call; · = no result shown. An excerpt weighted towards active compounds, which were near 4.8% of everything screened.

SMILES | hgDAF12 agonist | hcDAF12 agonist | DAX1 inh-1 | ssDAF-12 act | SMARCA2 act | DAX1 inh-2 | hgDAF12 ag | LXR ag 2
CCCn1cc(NC(=O)c2cc(-c3ccccc3)on2)cn1 | 22* | 0 | 0 | -1 | 1 | 3 | 20* | 0
Cc1cccc(NC(=O)CSc2nnc(SCc3ccc(Cl)cc3)s2)c1 | -4 | -1 | 0 | -2 | -7 | · | · | ·
Cc1ccnc(NC(=O)C2COc3ccccc3O2)c1 (configuration not stated) | 14* | 3 | 3.8* | 0 | 3 | 3 | 17* | 1
COc1ccc(C=NNC(=O)c2cc(C)oc2C)cc1O | 13* | 2 | 0 | -1 | 8 | 0 | 14* | 0
CC(=O)Nc1ccc2nc(C3CC3)n(Cc3ccc(Cl)cc3)c(=O)c2c1 | 8 | 2 | 3 | 0 | 3 | 4 | · | ·
Cc1ccc([C@H]2C[C@]34CN(Cc5ccccc5)S(=O)(=O)[C@H]3C[C@H]2O4)cc1 | 2 | -1 | 1 | -1 | 4 | · | · | ·
c1ccc(CCSc2nccn2-c2ccccc2)cc1 | 14* | 5.8* | 2 | 0 | 8 | 2 | 14* | 1
Cc1ccc2nc(-c3ccc(NC(=O)COC(=O)c4ccco4)cc3)sc2c1 | 21* | 4 | 4.1* | 0 | 7.9* | 2 | 19* | 1
CCOC(=O)CC[C@H]1CC[C@]2(CCCN(C(=O)c3ccccc3)C2)O1 | 2 | 0 | -1 | 0 | 2 | · | · | ·
O=c1/c(=C/c2ccccn2)sc2n1CN(c1ccccc1)CN=2 | 6 | -1 | 0 | -1 | 2 | 0 | · | ·
c1ccc(-c2nc3ccccc3s2)nc1 | 13* | 3 | 3 | 1 | 1 | 4.3* | 18* | 1
COc1ccccc1-n1cc(-c2ccccc2)[nH]c1=S | 0 | 3 | 1 | 0 | -2 | 0 | · | ·
Cc1onc(-c2ccc(Cl)cc2)c1-c1ccn(S(=O)(=O)c2ccccc2Cl)n1 | 6 | 0 | -1 | -2 | -1 | · | · | ·
O=C(NCCc1ccccc1)c1c(F)cccc1F | 14* | 3 | 3.9* | 0 | 7 | 1 | 12* | 1
COc1ccc(OCCCSc2ncccn2)cc1 | 14* | 3 | 0 | 0 | 6 | 1 | 11* | 0
Cc1cc(N2CCOCC2)ccc1/C=C1/SC(=O)NC1=O | 16* | 5 | 1 | 0 | 4 | 1 | 9 | 0
COc1ccc(S(=O)(=O)N2CCC(c3nc4ccccc4o3)CC2)c(OC)c1 | 0 | -3 | -1 | -1 | -6 | · | · | ·
O=C(N/N=C/C(Cl)=C\c1ccccc1)c1cccs1 | 18* | 4 | 2 | 1.4* | 2 | 3 | 16* | 1
CC(=O)c1sc(N/N=C\c2ccc(N(C)C)cc2)nc1C | 14* | 3 | 2 | 0 | 5 | 4.5* | 16* | 1
COc1ccc(/C=N\NC(=O)Cc2cccs2)c(OC)c1OC | 7 | 0 | 0 | -1 | 3 | · | · | ·
O=C(Nc1ncc([N+](=O)[O-])s1)c1cccc([N+](=O)[O-])c1 | 14* | 5.9* | 1 | 0 | 4 | 4.6* | 9 | 1
COc1cccc(CN(C)C(=O)[C@H]2O[C@@H](n3cnc4c(=O)[nH]c(N)nc43)[C@H](O)[C@@H]2O)c1 | 0 | 0 | -1 | -1 | -1 | · | · | ·
CCn1c(CNC(=O)C2CCCCC2)cc2ccccc21 | 0 | 4 | 0 | 0 | -2 | 0 | · | ·
Cc1ccc(C2=CCN(C)C(=O)N2c2ccccc2)cc1 | 1 | 3 | 0 | 0 | -3 | · | · | ·
COc1ccc(C=NNC(=O)Cc2cc(=O)[nH][nH]2)c(OC)c1 | -3 | 2 | -1 | -1 | -6 | · | · | ·
SMILES | hgDAF12 agonist | hcDAF12 agonist | DAX1 inh-1 | ssDAF-12 act | SMARCA2 act | DAX1 inh-2 | hgDAF12 ag | LXR ag 2
CCCC/C=C1/C(c2ccccc2)N(Cc2ccc(OC)cc2OC)C2=NC(c3ccccc3)CC(=O)N21 (configuration not stated) | 5 | -1 | · | -2 | · | · | · | ·
C#CCNC(=O)C[C@H]1C[C@@]2(C(=O)OC)C(=C[C@H](C(C)(C)C)O[C@@H]2C)N(Cc2ccc(Cl)cc2Cl)C1=O | -1 | -3 | 0 | -1 | -3 | · | · | ·
Cc1ccc2nc(-c3ccc(NC(=O)CSc4nnc(-c5cc(C)[nH]n5)n4N)cc3)sc2c1 | 13* | 1 | 4.4* | 0 | 1 | · | 11* | 1
COc1cc(OC)cc(C(=O)O/N=C(\N)c2cccc(C)c2)c1 | 1 | -1 | 0 | -1 | -2 | 1 | · | ·
O=C(N/C=C/c1ccccc1)c1ccccc1 | 15* | 4 | 3 | 1 | 6 | 2 | 16* | 1
Fc1ccc(/C=C/c2nnc(-c3cccs3)o2)cc1 | 15* | 4 | 3.7* | 0 | 7 | 2 | 12* | 1
COc1ccc(-c2ccnc(-c3ccc(O)cc3)n2)cc1 | 8 | 2 | -1 | -1 | 0 | -2 | · | ·
COC(=O)CC#C[C@H](C)[C@@H](NS(C)(=O)=O)C(C)(C)COCc1ccccc1 | 3 | 0 | -1 | -1 | -1 | · | · | ·
O=C(Nc1ccc2ncccc2c1)Nc1ccc2ncccc2c1 | 7 | -2 | -1 | -1 | -1 | -2 | · | ·
C/C(=N\NC(=O)c1cc(C)[nH]n1)c1cccs1 | 17* | 4 | 4.5* | 0 | 2 | 2 | 14* | 1
O=C(NC1CCCCN(Cc2cccc(C(F)(F)F)c2)C1=O)c1ccc(F)cc1 (configuration not stated) | -1 | -1 | -2 | -2 | -3 | · | · | ·
